Experimental findings from PubChem BioAssay AID1851 (National Center for Advancing Translational Sciences (NCATS), 2009) are described below.

Values joined by “and” are separate entries in the source; they are usually repeats but may differ in a detail not shown here. Equal entries are not always repeated. Hit rate of the full screen: of about 16,000 compounds, about 2,600 (16%) were called active. Not shown: some 20% with an inconclusive outcome. Calls come from the whole dose curve; as a rule, active = well fitted curve in the direction sought with a large enough effect; inconclusive = small, poorly fitted or top-dose-only effect, or effect the other way; inactive = no such curve, though single readings can be large or run the other way. A selection follows. Some compounds were tested as several samples or in several runs, with calls that do not always agree.

The term AC50 denotes the midpoint of the concentration-response curve, whichever way the signal moves.
% is set by controls: 0 for no effect and ±100 for the full control effect.

This test deals with Cytochrome P450 2D6 (Homo sapiens) (UniProt P10635). The experiment in a line: Cytochrome panel assay with activity outcomes. The settings on record: recombinant CYP, pro-luciferin dealkylation, luminescence, p450-cyp2d6; series mostly up to 57.1 µM.
Chain of Cytochrome P450 2D6 (Homo sapiens) (P10635 whole entry, looked up): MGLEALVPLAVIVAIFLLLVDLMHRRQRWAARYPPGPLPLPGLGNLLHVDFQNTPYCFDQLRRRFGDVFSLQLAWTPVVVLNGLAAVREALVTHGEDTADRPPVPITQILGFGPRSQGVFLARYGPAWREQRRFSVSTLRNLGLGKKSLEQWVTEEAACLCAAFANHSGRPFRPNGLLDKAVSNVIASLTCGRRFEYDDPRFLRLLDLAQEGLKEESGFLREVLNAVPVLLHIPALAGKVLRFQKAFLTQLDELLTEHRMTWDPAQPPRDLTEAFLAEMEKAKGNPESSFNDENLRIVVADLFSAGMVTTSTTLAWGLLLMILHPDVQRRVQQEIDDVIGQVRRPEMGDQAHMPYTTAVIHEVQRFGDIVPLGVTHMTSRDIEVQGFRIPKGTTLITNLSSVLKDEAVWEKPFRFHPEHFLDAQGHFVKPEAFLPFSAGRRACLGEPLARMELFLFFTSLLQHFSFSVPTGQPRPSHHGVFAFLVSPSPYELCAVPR
In the case of `O=c1c(CCc2ccccc2)nc2cnc(Oc3ccccc3)nc2n1C1CC1`, the AC50 result was “inactive”. The same measure, in the same setting: the same measure for `O=C(O)[C@H]1CCCN(CCC=C(c2ccccc2)c2ccccc2)C1`: “inactive”; for `Cc1cccc(N(CC(=O)NC2CCCC2)C(=O)c2cc3cc4cccc(C)c4nc3s2)c1C`: “inactive”; for `Cn1ncc(C#N)c1NC(=O)C1CC(c2ccc(Cl)cc2)=NO1` (centres undefined): 3.98 µM (active). The same measure, in the same setting: for `CCCCN(C)C(=O)c1coc(=O)c2ccccc12` the value was “inactive”; for `N#C/C(=C\c1ccccc1)c1nc2ncccc2[nH]1`, “inactive”; for `Cc1ccc([N+](=O)[O-])cc1N=C(c1cccc([N+](=O)[O-])c1)N1CCOCC1`, “inactive”. On the same count and under the same terms, for `O=C(O)c1ccc(CSc2nc3ccccc3o2)cc1` the value was “inactive”. For `OC[C@@H]1O[C@H](n2cnc3c(/C=C(\O)c4ccccc4)ncnc32)[C@H](O)[C@@H]1O`, the activity, negative = inhibition was 3.57% [at 11.4 µM] (inactive). As to `COc1ccc(COC(=O)N/N=C2/C[C@@H](O)[C@@H](O)[C@@H]3[C@@H]4C(=O)N(C(C)(C)C)C(=O)[C@H]4CC[C@H]23)cc1`, the activity, negative = inhibition was 19.2% [at 11.4 µM] (inactive). Regarding `CN(C)C(=O)CCc1nc(-c2ccc(C(C)(C)C)cc2)no1`, the AC50 result is “inactive”.

Take `COc1ncc2ncc(=O)n(Cc3cccs3)c2n1`: the AC50 result is “inactive”. The same measure, in the same setting: for `O=C(CNC(=O)c1cccs1)NCC(=O)OCc1ccc(Cl)cc1Cl` the value was 3.55 µM (active). As for `O=C(c1ccccc1NS(=O)(=O)c1cccc([N+](=O)[O-])c1)N1CCOCC1`, the AC50 result is “inactive”. The same measure, in the same setting: the same measure for `CC(/C=N/NC(=O)c1cccc([N+](=O)[O-])c1)=C\c1ccccc1`: “inactive”. In the case of `Cc1ccc(C2CC2C(=O)NN)cc1` (centres undefined), the AC50 entry is “inactive”. Same read-out and setting: the same measure for `N[C@H](C(=O)O)[C@H](OCc1ccccc1)C(=O)O`: 7.94 µM (active). With `C/C(=N\NC(N)=S)c1ccc[nH]1`, the activity, negative = inhibition was 7.95% [at 11.4 µM] (inactive). On to `Cc1noc(C)c1-c1ccc2ncnc(N3CCN(C)CC3)c2c1`, for which the AC50 entry is “inactive”. `CC(=O)OCCNC(=O)c1cccnc1`: the AC50 result is “inactive”. Same read-out and setting: for `Cc1c(Cl)cccc1NC(=O)CN1CCC(C(O)(c2ccccc2)c2ccccc2)CC1` the value was 0.224 µM (active); for `N#Cc1ccc(-c2ccc(F)cc2)nc1Oc1ccc(Cl)c(Cl)c1`, “inactive”; for `COc1ccc(CCN(C)CCC(=O)Nc2c(C)cc(C)cc2C)cc1OC`, “inactive”. On the same count and under the same terms, the same measure for `CN1CCN(c2ncnc3ccc(-c4cccc(C#N)c4)cc23)CC1`: “inactive”; for `CCNC(=O)c1ccc(-n2nc(C)cc2-c2ccccc2)cc1`: “inactive”. Same read-out and setting: the same measure for `Clc1ccccc1-c1nccc(-n2ccnc2)n1`: 7.94 µM (active); for `COc1ccccc1NC(=O)c1cnc2n(c1=O)CCS2`: “inactive”. Take `CC(=O)N1CCC2(CC1)CCN(C(c1ccccc1)c1ccccc1)CC2`: the concentration at half-maximal activity (AC50) was 7.94 µM (active). On the same count and under the same terms, for `O=C(c1ccccc1)c1ccc(OCCn2cnc3ccccc3c2=O)cc1` the value was “inactive”.

As for `O=C1[C@H]2[C@H]3[C@H](O)[C@H](O)C/C(=N/OCc4ccccc4)[C@@H]3CC[C@@H]2C(=O)N1C[C@@H]1CCCO1`, the activity, negative = inhibition is 10% [at 11.4 µM] (inactive). In the case of `Cc1ccc(OCCCC(=O)N2CCOCC2)cc1`, the AC50 entry was “inactive”. Same read-out and setting: the same measure for `O=c1c2c(-c3ccc(Cl)cc3)csc2nc2n1CCC2`: “inactive”; for `COCC(=O)N1CCC[C@@]2(CCN(Cc3ccccc3)C2)C1`: 6.31 µM (active).

In the case of `Cn1c2ccccc2c2cc(C(=O)N3CCOCC3)sc21`, the AC50 entry is “inactive”.

Take `COCC(=O)N1CCC2(CC1)CN(C(c1ccccc1)c1ccccc1)C2`: the AC50 is 2.51 µM (active). Still for that read-out and setting: the same measure for `CN(C)c1cc[n+](CC(=O)Nc2cc(C(F)(F)F)ccc2Cl)cc1`: 0.126 µM (active); for `Cc1ccnc(NS(=O)(=O)c2ccc(NC(=O)C3CCCNC3=O)cc2)n1` (centres undefined): “inactive”. Still for that read-out and setting: for `CCOC(=O)Cn1c(-c2ccccc2)nc2ccccc2c1=O` the value was “inactive”; for `COc1ccc2cc(C)c3nnc(SCC(=O)Nc4nc(-c5ccccc5)cs4)n3c2c1`, “inactive”. On the same count and under the same terms, the same measure for `CCN1C(=O)C(CC(=O)Nc2ccc(OC)cc2)N(Cc2cccnc2)C1=S` (centres undefined): “inactive”; for `COc1cc(-c2ccc(N=Nc3ccc4c(S(=O)(=O)O)cc(S(=O)(=O)O)c(N)c4c3O)c(OC)c2)ccc1N=Nc1ccc2c(S(=O)(=O)O)cc(S(=O)(=O)O)c(N)c2c1O`: “inactive”; for `COCCn1c(=O)c(-c2cccs2)nc2cncnc21`: “inactive”.

For `CCOC(=O)c1sc(=S)n(-c2cccc(C(F)(F)F)c2)c1SC`, the AC50 result was “inactive”. Still for that read-out and setting: for `Clc1ccc(-c2csc(N3CCC(c4ccccc4)C3)n2)cc1` (centres undefined) the value was “inactive”.

On to `CCCOc1ccc(C(=O)NC(=S)Nc2nc3ccc(C)cc3s2)cc1`, for which the AC50 entry was “inactive”. Same read-out and setting: for `COCCCNC(=O)C1CC(=O)N(Cc2ccc(OC)cc2)C1` (centres undefined) the value was “inactive”.

On to `O=S(=O)(O)c1cc(N=[N+]([O-])c2cc(S(=O)(=O)O)c3ccccc3c2)cc2ccccc12`, for which the activity, negative = inhibition was -20.1% [at 11.4 µM] (inactive). Regarding `COc1c(NC(C)=O)c2ccccc2c2ccccc12`, the activity, negative = inhibition was -0.0075% [at 11.4 µM] (inactive). Regarding `CCOC(OCC)P(=O)(O)CCCNCc1ccc(Cl)c(Cl)c1`, the AC50 entry is “inactive”. The same measure, in the same setting: for `Cc1cc(C)cc(N(C(=O)C2CCCC2)C2C=CS(=O)(=O)C2)c1` (centres undefined) the value was “inactive”; for `Cc1ccccc1-c1ccc2ncnc(N3CCNCC3)c2c1`, “inactive”. In the case of `C=CCOc1ccc(CNC(C)(C)CO)cc1OCC`, the AC50 was 1.41 µM (active). For the molecule `Cn1c2c(c(=O)n(C)c1=O)[C@@H]1c3c(ccc4ccccc34)OC[C@@H]1CO2`, the AC50 result was “inactive”. Same read-out and setting: for `CCOc1ccc(-n2c(SCC(=O)Nc3ccc(OC)cc3OC)nc3c(c2=O)SCC3)cc1` the value was 2.24 µM (active); for `Cc1cn2c(-c3ccncc3)nnc2s1`, “inactive”; for `O=C(O)CCCCCNC(=O)c1ccncc1`, “inactive”. Still for that read-out and setting: for `COc1ccc(-c2nc3cnc(N4CCOCC4)nc3n(CCc3ccccc3)c2=O)cc1` the value was “inactive”. In the case of `C[C@]12CC3CC(N)(C1)C[C@@](C)(C3)C2`, the AC50 result was “inactive and 316 nM (active)”. Same read-out and setting: the same measure for `Cc1cc(NC(=O)COC(=O)c2ccc(NS(=O)(=O)c3ccc(C)c(C)c3)cc2)no1`: “inactive”. The same measure, in the same setting: the same measure for `Cc1cccc(C(=O)NCN2CCN(c3ccccc3C#N)CC2)c1`: “inactive”; for `COc1cccc(Nc2ncc3nc(C)c(=O)n(CCC#N)c3n2)c1`: “inactive”; for `O=c1c(-c2ccc(F)cc2)nc2cnc(N3CCOCC3)nc2n1C1CC1`: “inactive”.

For the molecule `CCOc1cccc(CNCCNC(=O)c2nonc2N)c1`, the AC50 was 2.24 µM (active). As for `CC(=O)NCCNc1cc(-c2ccccc2C)ncn1`, the AC50 result is “inactive”.
